# Unmarked numbers belong to inactive results. Inconclusive results are not listed. Where a call stands in place of a potency, no number is given. The source made the active and inactive calls. Unless noted, calls come from the whole dose curve; as a rule, active = well fitted curve in the direction sought with a large enough effect; inconclusive = small, poorly fitted or top-dose-only effect, or another doubt; inactive = no such curve, though single readings can be large; an effect the other way counts as inactive or inconclusive.
# Columns and labels:
# [1] = molecular target: Lysosomal acid glucosylceramidase (Homo sapiens) (UniProt P04062); assay: Glucocerebrosidase-p2 (AID 348; in the data active = potency below about 10 µM; note: potency is the fitted concentration of half-maximal effect); settings: purified GBA, blue fluorogenic substrate, 40 min
# Chain of Lysosomal acid glucosylceramidase (Homo sapiens) (P04062 whole entry, looked up): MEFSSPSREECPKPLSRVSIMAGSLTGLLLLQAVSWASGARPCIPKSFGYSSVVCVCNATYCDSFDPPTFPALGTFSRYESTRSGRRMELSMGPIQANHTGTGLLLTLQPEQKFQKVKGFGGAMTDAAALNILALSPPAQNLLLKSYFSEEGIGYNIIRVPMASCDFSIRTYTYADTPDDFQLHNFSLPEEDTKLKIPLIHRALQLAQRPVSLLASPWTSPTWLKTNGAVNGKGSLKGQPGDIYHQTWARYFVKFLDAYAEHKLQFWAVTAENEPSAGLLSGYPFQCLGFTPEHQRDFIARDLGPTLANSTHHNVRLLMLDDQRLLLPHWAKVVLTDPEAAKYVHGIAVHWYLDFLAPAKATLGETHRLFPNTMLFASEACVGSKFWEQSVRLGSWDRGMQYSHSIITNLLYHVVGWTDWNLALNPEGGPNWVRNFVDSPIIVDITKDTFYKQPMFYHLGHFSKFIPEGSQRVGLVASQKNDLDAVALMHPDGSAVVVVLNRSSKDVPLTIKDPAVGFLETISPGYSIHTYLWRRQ
# How it was run: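 Normal human glucocerebrosidase (0.2 nM) with blue fluorogenic substrate (80 uM final) in citrate/phosphate pH 5.9 with 10mM sodium taurocholate, 0.01% tween-20; 40 min RT, NaOH/glycine stop; fluorescence Ex 365/Em 440; AC50 from a titration from 0.6 nM upwards.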
# [2] = molecular target: Cytochrome P450 1A2 (Homo sapiens) (UniProt P05177); assay: p450-cyp1a2 (AID 410; calls by dose curve; note: potency is the fitted concentration of half-maximal effect); settings: recombinant CYP1A2, luciferin-ME demethylation, luminescence; series mostly up to 57 µM
# Chain of Cytochrome P450 1A2 (Homo sapiens) (P05177 whole entry, looked up): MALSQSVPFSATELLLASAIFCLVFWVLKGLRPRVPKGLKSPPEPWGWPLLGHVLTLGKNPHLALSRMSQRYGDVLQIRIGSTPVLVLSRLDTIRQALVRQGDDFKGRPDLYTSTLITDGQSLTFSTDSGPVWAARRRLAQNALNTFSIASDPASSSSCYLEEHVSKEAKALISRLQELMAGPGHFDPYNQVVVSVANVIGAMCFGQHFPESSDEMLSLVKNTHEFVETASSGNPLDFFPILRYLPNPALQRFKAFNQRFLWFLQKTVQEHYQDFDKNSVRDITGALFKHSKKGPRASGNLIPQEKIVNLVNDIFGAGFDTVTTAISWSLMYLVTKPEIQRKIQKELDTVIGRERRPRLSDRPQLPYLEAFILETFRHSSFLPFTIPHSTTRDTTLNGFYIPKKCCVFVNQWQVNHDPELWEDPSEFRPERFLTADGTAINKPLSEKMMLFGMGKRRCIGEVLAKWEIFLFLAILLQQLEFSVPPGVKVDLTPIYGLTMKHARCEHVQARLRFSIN
# How it was run: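 20nM CYP1A2, 100uM Luciferin-ME (=Km), 100mM KPO4; cpd 10 min RT; +NADPH regen, 60 min RT; stop/detect 20 min; luminescence. Normalized to furafylline 57 uM = full inhibition.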
# [3] = Stat Signaling Pathway (AID 446; active = well fitted curve in either direction with a large enough effect, not every such curve was filed as active;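 note: ME-180 cervical cancer cells given 40 pM IL-6 alongside compound; SIE-controlled beta-lactamase reporter measured as 460/530 nm FRET emission ratio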); settings: ME-180 (cervical carcinoma) SIE beta-lactamase reporter, IL-6 stimulated, 5 h; at 7.69 µM (top of the series) unless noted
# How it was run: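 FRET read-out (405 nm excitation, 460/530 nm emission) of a beta-lactamase reporter under a STAT-inducible element in ME-180 cervical carcinoma cells. Cells with compound receive 40 pM IL-6 for 5 h. Values are normalised to AC90 stimulation and AC90 JAK-inhibitor controls.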
# [4] = molecular target: Glucocorticoid receptor (Homo sapiens) (UniProt P04150); assay: GR-GFP Redistribution (AID 450;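 active = compounds whose dose series gives a full or clear partial fitted curve of increased nuclear translocation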; note: potency is the fitted concentration of half-maximal effect); settings: U2OS GR-GFP nuclear translocation, laser cytometry, 2 h
# Chain of Glucocorticoid receptor (Homo sapiens) (P04150 whole entry, looked up, the tested form may be a part): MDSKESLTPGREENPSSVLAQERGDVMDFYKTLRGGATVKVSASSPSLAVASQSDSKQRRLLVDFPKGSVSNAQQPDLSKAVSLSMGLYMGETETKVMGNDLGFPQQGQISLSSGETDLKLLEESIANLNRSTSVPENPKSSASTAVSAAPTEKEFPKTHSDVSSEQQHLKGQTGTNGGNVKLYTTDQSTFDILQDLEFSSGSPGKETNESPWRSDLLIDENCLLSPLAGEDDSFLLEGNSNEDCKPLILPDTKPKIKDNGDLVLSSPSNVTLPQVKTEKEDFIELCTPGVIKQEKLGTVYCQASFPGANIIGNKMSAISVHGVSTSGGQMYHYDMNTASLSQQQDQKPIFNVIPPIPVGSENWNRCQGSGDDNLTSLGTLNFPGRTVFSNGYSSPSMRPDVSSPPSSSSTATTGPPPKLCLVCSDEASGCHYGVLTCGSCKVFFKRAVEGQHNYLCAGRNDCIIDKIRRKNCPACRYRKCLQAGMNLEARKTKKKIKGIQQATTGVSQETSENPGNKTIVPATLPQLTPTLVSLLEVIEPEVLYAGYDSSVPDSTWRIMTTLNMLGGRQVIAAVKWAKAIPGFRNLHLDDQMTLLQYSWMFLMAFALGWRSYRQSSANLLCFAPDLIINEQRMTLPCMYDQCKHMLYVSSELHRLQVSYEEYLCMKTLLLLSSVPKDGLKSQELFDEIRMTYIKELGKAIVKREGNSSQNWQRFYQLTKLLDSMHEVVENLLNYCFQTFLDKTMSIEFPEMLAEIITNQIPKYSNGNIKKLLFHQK
# [5] = molecular target: Glucocorticoid receptor (Homo sapiens) (UniProt P04150); assay: GR-EFC Redistribution (AID 451; calls by dose curve; note: potency is the fitted concentration of half-maximal effect); settings: CHO-K1 GR-EFC translocation, beta-gal luminescence, 2 h
# How it was run: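 CHO-K1 cells expressing nuclear EA and GR-ED fragments of b-gal; compounds titrated up to 46 uM final, 2 h at 37 C. GR nuclear translocation read as complemented b-gal luminescence after 1 h RT detection.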
# [6] = molecular target: Mitogen-activated protein kinase 10 (Mus musculus) (UniProt Q61831); assay: JNK3 AlphaScreen Assay (AID 530; active = well fitted curve in either direction with a large enough effect, not every such curve was filed as active;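 note: kinase came from lysate of stimulated human HepG2 cells; signal reports phosphorylation of biotinylated GST-cJun 1-79 at Ser73 with 10 µM ATP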); settings: JNK3 lysate, c-Jun phosphorylation; series mostly up to 57.1 µM
# How it was run: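 HepG2 lysate (IL-1b/TNFa pre-activated) + biotin-GST-cJun 1-79 + anti-pSer73 cJun; cpd titration, 15 min RT; ATP 10 uM start; Tris pH 7.6, MgCl2, DTT, vanadate; beads in EDTA buffer; AlphaScreen.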
# [7] = molecular target: Cytochrome P450 3A4 (Homo sapiens) (UniProt P08684); assay: qHTS Assay for Activators of Cytochrome P450 3A4 (AID 885); settings: recombinant CYP3A4, Luciferin-PPXE luminescence, 60 min; series mostly up to 57.1 µM; note: nearly all actives have a fitted effect of over 65% in size; note: potency is the fitted concentration of half-maximal effect
# Chain of Cytochrome P450 3A4 (Homo sapiens) (P08684 whole entry, looked up): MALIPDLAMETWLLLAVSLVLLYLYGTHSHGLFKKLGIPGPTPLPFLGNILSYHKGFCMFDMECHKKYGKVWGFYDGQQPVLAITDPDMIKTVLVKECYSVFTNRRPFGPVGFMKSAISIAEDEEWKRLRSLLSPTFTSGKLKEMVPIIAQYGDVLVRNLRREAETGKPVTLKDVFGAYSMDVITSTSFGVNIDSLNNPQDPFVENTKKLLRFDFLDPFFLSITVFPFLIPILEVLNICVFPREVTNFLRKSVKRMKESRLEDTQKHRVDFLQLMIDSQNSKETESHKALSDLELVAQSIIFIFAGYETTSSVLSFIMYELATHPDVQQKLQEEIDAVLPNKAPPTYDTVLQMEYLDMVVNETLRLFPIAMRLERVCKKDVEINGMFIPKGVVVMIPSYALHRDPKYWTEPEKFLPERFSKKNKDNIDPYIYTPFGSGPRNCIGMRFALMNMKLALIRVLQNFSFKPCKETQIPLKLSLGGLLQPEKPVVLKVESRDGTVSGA
# How it was run: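 Luminescent readout of luciferin formed from 25 uM Luciferin-PPXE (KM level) by 20 nM CYP3A4 in 200 mM KPO4, with 60 min NADPH-driven reaction at room temperature after 10 min compound exposure. Ketoconazole (57 uM) defined 100% inhibition.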
# [8] = Primary qHTS for small molecule stabilizers of the endoplasmic reticulum resident proteome: Secreted ER Calcium Modulated Protein (SERCaMP) assay (AID 1508630); settings: SH-SY5Y GLuc-SERCaMP (Gaussia luciferase released on ER calcium loss) secretion, thapsigargin, luminescence; series mostly up to 38.4 µM
# How it was run: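 The SH-SY5Y reporter protocol was run at 3 concentrations up to 38.3 uM (primary) or 11 concentrations (follow-up): 16 h compound, 100 nM thapsigargin for 4 h, then extracellular luciferase luminescence.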
# [9] = molecular target: 3',5'-cyclic-AMP phosphodiesterase 4B (Homo sapiens) (UniProt Q07343); assay: qHTS Assay for Inhibitors of PDE-IV (AID 607; active = well fitted activation curve with a large enough effect in the main read-out, with a control signal flat, not every such curve was filed as active); settings: HEK293 ACTOne CNG channel cells, membrane potential fluorescence; series mostly up to 22.9 µM
# Chain of 3',5'-cyclic-AMP phosphodiesterase 4B (Homo sapiens) (Q07343 whole entry, looked up): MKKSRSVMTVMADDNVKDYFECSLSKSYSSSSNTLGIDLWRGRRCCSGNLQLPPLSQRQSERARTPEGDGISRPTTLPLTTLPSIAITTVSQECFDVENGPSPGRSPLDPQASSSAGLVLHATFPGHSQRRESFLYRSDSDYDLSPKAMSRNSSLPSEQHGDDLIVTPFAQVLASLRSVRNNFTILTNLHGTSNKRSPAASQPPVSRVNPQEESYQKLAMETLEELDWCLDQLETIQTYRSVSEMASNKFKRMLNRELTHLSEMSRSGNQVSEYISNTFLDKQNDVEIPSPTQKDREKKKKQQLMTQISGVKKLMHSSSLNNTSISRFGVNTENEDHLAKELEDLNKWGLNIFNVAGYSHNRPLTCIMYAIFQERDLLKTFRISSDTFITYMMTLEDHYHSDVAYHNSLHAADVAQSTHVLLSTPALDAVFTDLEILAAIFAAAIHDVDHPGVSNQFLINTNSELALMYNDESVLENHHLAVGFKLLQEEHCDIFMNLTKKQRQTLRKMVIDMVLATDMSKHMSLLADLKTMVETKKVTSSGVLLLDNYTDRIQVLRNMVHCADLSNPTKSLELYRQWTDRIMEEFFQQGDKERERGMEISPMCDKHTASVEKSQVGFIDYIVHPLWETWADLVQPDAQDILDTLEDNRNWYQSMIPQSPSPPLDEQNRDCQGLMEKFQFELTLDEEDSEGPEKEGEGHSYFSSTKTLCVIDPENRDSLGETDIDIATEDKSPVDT
# How it was run: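 Cell-based read-out of cAMP via a modified cyclic nucleotide-gated channel and membrane potential dye (535/590 nm) in HEK293 cells expressing PDE4 endogenously. Compounds tested up to 22.9 uM final; 100 uM RO 20-1724 reference.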
# [10] = molecular target: Cytochrome P450 3A4 (Homo sapiens) (UniProt P08684); assay: qHTS Assay for Inhibitors and Substrates of Cytochrome P450 3A4 (AID 884); settings: recombinant CYP3A4, Luciferin-PPXE luminescence; series mostly up to 57.1 µM; note: nearly all actives have a fitted effect of over 50% in size
# How it was run: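 Luminescent readout of luciferin produced by CYP3A4 (20 nM) dealkylation of Luciferin-PPXE, 25 uM (its KM). NADPH-driven reaction ran 60 min at RT after 10 min compound preincubation; data scaled to 57 uM ketoconazole as 100% inhibition.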
# [11] = NFAT Signaling Pathway (AID 444; active = well fitted curve in either direction with a large enough effect, not every such curve was filed as active;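 note: carbachol stimulus at about its EC50 of 1 µM final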); settings: Jurkat NFAT-bla M1, carbachol, beta-lactamase ratio, 5 h; at 7.69 µM (top of the series) unless noted
# How it was run: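 Jurkat cells with NFAT-driven β-lactamase reporter and co-expressed M1 receptor, stimulated with carbachol (final 1 uM, ~EC50), compound titration, 5 h at 37 °C. CCF4 loaded 1 h at RT; 460/530 nm ratio gave %activity and AC50.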
# [12] = molecular target: Guanine nucleotide-binding protein G(i) subunit alpha-1 (Homo sapiens) (UniProt P63096); assay: qHTS Assay for Inhibitors of RGS12 GoLoco Motif Activity (Green Fluorophore) (AID 879); settings: Galphai1/FITC-RGS12 GoLoco peptide, fluorescence polarization; series mostly up to 57.1 µM;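 note: negative values mean loss of peptide binding seen as reduced polarization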
# Chain of Guanine nucleotide-binding protein G(i) subunit alpha-1 (Homo sapiens) (P63096 whole entry, looked up): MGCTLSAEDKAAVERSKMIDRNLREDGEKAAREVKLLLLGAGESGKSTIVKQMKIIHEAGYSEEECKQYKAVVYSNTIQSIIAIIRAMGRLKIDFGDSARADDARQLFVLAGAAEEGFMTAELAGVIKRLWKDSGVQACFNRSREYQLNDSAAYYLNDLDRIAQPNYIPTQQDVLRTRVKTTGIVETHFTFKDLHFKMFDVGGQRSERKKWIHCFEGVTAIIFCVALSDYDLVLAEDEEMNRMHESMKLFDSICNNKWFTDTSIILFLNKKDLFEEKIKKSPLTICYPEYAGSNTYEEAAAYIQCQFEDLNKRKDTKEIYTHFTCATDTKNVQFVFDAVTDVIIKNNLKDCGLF
# How it was run: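 A drop in FITC polarization marked displacement of the FITC-tagged RGS12 GoLoco peptide (10 nM) from Gαi1 (50 nM). Compounds were incubated 10 min at room temperature in Tris pH 7.5 buffer containing 150 mM NaCl, 0.1 mM GDP and 0.05% NP40; unlabeled peptide titration served as control.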
# [13] = molecular target: Muscarinic acetylcholine receptor M1 (Rattus norvegicus) (UniProt P08482); assay: qHTS Assay for Antagonists of Acetylcholine Muscarinic M1 Receptor: Measurement of IP-One Response (AID 944); settings: CHO-M1 cells, IP-One HTRF, antagonist mode; series mostly up to 46.1 µM; note: nearly all actives have a fitted effect of over 75% in size
# How it was run: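 Read-out: HTRF competition between d2-IP1 and Eu-cryptate anti-IP1 antibody, emission 620 and 665 nm. Stimulus was carbachol, EC80 (200 nM), for 30 min in M1-CHO cells (rat receptor), after 10 min compound pre-treatment.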
# [14] = molecular target: Pyruvate kinase (Leishmania mexicana) (UniProt Q27686); assay: qHTS Validation Assay for Inhibitors of Leishmania Mexicana Pyruvate Kinase (AID 945); settings: purified L. mexicana pyruvate kinase, enzyme activity, E451W mutant enzyme; series mostly up to 57.5 µM
# How it was run: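 An endpoint luciferase assay: 0.2 nM LmPYK E451W turns over 0.5 mM PEP with 0.1 mM ADP for 1 h at room temperature, pH 7.2, before PKLight addition. Values are normalized to DMSO-only wells.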
# [15] = molecular target: Pyruvate kinase PKM (Homo sapiens) (UniProt P14618); assay: qHTS Assay for Activators of Human Muscle Pyruvate Kinase (AID 954; active = well fitted curve in the direction sought with a large enough effect, not every such curve was filed as active); settings: purified human muscle pyruvate kinase, luciferase-coupled luminescence, 1 h; series mostly up to 57.5 µM
# Chain of Pyruvate kinase PKM (Homo sapiens) (P14618 whole entry, looked up): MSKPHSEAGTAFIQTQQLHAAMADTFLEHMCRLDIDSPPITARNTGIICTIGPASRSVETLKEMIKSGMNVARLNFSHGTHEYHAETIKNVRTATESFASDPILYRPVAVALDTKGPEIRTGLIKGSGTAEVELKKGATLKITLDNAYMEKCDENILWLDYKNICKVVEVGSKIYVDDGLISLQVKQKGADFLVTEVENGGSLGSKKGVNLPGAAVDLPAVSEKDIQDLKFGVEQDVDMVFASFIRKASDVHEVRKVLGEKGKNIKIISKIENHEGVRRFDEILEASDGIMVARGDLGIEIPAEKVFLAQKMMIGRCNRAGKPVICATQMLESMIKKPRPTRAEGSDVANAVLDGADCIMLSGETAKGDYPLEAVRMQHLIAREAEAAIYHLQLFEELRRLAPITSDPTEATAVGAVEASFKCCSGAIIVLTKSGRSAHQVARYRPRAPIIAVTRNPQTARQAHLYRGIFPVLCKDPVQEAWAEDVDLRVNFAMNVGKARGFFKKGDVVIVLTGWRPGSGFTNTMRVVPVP
# How it was run: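 ATP production by PKM2 detected via luciferase luminescence after 1 h room-temperature reaction (0.1 nM enzyme, PEP at Km 0.5 mM, ADP 0.1 mM, pH 7.2 imidazole buffer). Inhibition scaled to no-enzyme control; activation referenced to 0.3 nM enzyme wells.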
# [16] = molecular target: Alpha-galactosidase A (Homo sapiens) (UniProt P06280); assay: Counterscreen for Glucocerebrosidase Inhibitors: qHTS Assay for Human alpha-Galactosidase at pH 4.5 (AID 992); settings: purified enzyme, fluorogenic substrate; series mostly up to 76.9 µM
# Chain of Alpha-galactosidase A (Homo sapiens) (P06280 whole entry, looked up): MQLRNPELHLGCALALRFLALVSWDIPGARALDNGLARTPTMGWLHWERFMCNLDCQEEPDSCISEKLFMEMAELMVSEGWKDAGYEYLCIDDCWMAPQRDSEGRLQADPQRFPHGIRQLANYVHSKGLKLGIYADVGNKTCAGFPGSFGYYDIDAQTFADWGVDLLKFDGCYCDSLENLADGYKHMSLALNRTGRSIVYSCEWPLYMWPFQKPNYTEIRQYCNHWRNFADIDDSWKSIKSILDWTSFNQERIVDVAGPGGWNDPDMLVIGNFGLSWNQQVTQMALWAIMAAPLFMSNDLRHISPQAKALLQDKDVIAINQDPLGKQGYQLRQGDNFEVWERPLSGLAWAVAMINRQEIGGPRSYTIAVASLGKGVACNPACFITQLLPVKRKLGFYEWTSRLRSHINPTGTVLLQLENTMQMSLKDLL
# How it was run: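 Fluorogenic 1536-well qHTS at pH 4.5 (citrate, Tween-20): 2 nM enzyme, 80 uM 4-MU-alpha-galactoside, 20 min room temperature, NaOH/glycine stop. Titration 0.7 nM to 77 uM, data normalized to no-enzyme and full-activity controls, Hill-fitted AC50.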
# [17] = molecular target: alpha-glucosidase (Oryza sativa, rice) (UniProt Q653V4); assay: Counterscreen for Glucocerebrosidase Inhibitors: qHTS Assay for Rice alpha-Glucosidase at pH 5.0 (AID 997); settings: rice alpha-glucosidase enzyme activity; series mostly up to 76.9 µM
# How it was run: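 Endpoint fluorogenic assay at pH 5.0: compounds (0.7 nM to 77 uM) titrated against 4 nM rice enzyme and 400 uM 4-MU-alpha-glucoside for 20 min at room temperature; NaOH/glycine stop, read ex 365/em 440 nm, Hill-fitted AC50.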
# [18] = molecular target: DNA dC->dU-editing enzyme APOBEC-3G (Homo sapiens) (UniProt Q9HC16); assay: qHTS for inhibitors of Vif-A3G interactions: Validation (AID 588379); settings: Vif-A3G protein interaction assay; series mostly up to 46.1 µM
# How it was run: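 Yellow fluorescence (Ex 488, Em 500-530) of Vif-coexpressing HeLa A3G-eYFP cells, scanned by Acumen cytometer, reports blocked A3G degradation. Cells plated at 700/well overnight at 37 deg C before compound addition, then a further overnight compound incubation at 37 deg C.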
# [19] = molecular target: Cytochrome P450 2C9 (Homo sapiens) (UniProt P11712); assay: qHTS Assay for Inhibitors and Substrates of Cytochrome P450 2C9 (AID 883); settings: recombinant CYP2C9, luciferin-H luminescence, 60 min; series mostly up to 57.1 µM; note: potency is the fitted concentration of half-maximal effect; nearly all actives have a fitted effect of over 60% in size
# Chain of Cytochrome P450 2C9 (Homo sapiens) (P11712 whole entry, looked up): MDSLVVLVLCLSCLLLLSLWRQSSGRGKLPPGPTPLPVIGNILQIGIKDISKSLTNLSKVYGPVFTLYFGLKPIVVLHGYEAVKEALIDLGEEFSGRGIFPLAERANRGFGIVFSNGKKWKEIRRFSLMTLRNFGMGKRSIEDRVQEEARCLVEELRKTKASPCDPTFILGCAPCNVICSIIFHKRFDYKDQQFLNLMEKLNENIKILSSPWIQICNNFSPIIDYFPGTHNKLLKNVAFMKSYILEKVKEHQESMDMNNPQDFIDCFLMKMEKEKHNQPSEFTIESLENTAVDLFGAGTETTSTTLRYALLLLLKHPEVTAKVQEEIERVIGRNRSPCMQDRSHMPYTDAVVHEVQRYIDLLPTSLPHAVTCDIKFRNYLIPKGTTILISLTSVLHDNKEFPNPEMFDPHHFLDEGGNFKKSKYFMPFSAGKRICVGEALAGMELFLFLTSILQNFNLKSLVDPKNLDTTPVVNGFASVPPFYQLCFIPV
# How it was run: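 Human CYP2C9 (10nM) with Luciferin-H at 100uM (its KM) in 25mM KPO4; compound preincubated 10 min at 37C, then NADPH regeneration for 60 min at 37C. Luciferin read by luminescence after detection reagent; normalized to 57uM sulphaphenazole as full inhibition.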
# [20] = molecular target: Cytochrome P450 2D6 (Homo sapiens) (UniProt P10635); assay: qHTS Assay for Inhibitors and Substrates of Cytochrome P450 2D6 (AID 891); settings: recombinant CYP2D6, luciferin-ME EGE luminescence; series mostly up to 57.1 µM; note: potency is the fitted concentration of half-maximal effect; nearly all actives have a fitted effect of over 60% in size
# How it was run: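 Luminescent read-out of luciferin formed by 5 nM human CYP2D6 demethylating 30 uM Luciferin-ME EGE (Km level) over 60 min at room temperature after NADPH regeneration addition. Data normalized to full inhibition by 1.43 uM quinidine.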
# [21] = Confirmation and Secondary Assay for Modulators of Hemoglobin Beta Chain Splicing at IVS2 705 locus (AID 930); settings: HeLa EGFP-705 splicing reporter, GFP fluorescence, 48 h; series mostly up to 38.3 µM;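 note: HeLa cells stably expressing the EGFP-705 splicing reporter; GFP fluorescence per well restored by corrected splicing of the IVS2-705 intron in EGFP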
# How it was run: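 Per-well GFP, captured at 1 x 8 µm resolution with 488 nm excitation, served as the read-out for HeLa EGFP-705 cells incubated 2 days with test compound versus DMSO.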
smiles,measurement,setting,value
COc1cccc(Nc2ncc3nc(CCc4ccccc4)c(=O)n(C4CC4)c3n2)c1,Potency,[1],> 11.4 µM
same,Potency,[2],5.01 µM (active)
same,"activity, negative = inhibition",[3],-19.3%
same,Potency,[4],> 9.22 µM
same,Potency,[5],> 46 µM
same,Potency,[6],inactive
same,Potency,[7],inactive
same,outcome,[8],inactive
O=C(Oc1ccccc1)N1CCC2(CC1)CCN(c1cccc(-c3ccccc3)c1)CC2,Potency,[1],> 11.4 µM
same,Potency,[2],12.6 µM (active)
same,"activity, negative = inhibition",[3],-5.12%
same,Potency,[5],> 46 µM
same,Potency,[6],inactive
same,Potency,[9],inactive
same,Potency,[10],inactive
same,Potency,[7],7.94 µM (active)
same,outcome,[8],inactive
COc1ccc(NC(=O)N2CC3(CCN(S(=O)(=O)c4ccccc4)CC3)C2)cc1,Potency,[1],> 11.4 µM
same,Potency,[2],inactive
same,"activity change, negative = inhibition",[11],10.6%
same,"activity, negative = inhibition",[3],-2.28%
same,Potency,[5],> 46 µM
same,Potency,[6],inactive
same,Potency,[9],inactive
same,Potency,[7],inactive
same,outcome,[8],inactive
Oc1cc2c(c(Cl)c1O)CCNC[C@H]2c1ccccc1,Potency,[12],inactive
same,Potency,[13],inactive
same,outcome,[14],inactive
same,outcome,[15],inactive
same,outcome,[16],inactive
same,outcome,[17],inactive
same,outcome,[18],inactive
O=c1c(-c2cccs2)nc2cnc(Oc3cccc(Cl)c3)nc2n1C[C@H]1CCCO1,Potency,[19],3.16 µM (active)
COc1cccc(Cn2c(=O)c(CCc3ccccc3)nc3cnc(OC)nc32)c1,Potency,[19],6.31 µM (active)
O=C(c1cnccn1)N1CCC2(CC1)CN(Cc1cc(C(F)(F)F)cc(C(F)(F)F)c1)C2,Potency,[20],0.398 µM (active)
COc1ccccc1CNc1nc(-c2ccc(N(C)C)cc2)nc2ccccc12,outcome,[21],inactive
